Here are results for 11 molecules from PubChem BioAssay (Tox21).

Records with an inconclusive call do not appear. Active and inactive are the calls of the source. Calls follow the shape of the dose curve; as a rule, active = well fitted curve in the direction sought with a large enough effect in the repeat runs; inconclusive = weak or mixed curves; inactive = no such curve, though single readings can be large; an effect the other way counts as inactive or inconclusive.

For assay [1], the target named is Cytochrome P450 2C19 (Homo sapiens) (UniProt P33261). Put plainly: Cytochrome P450 Family 2 Subfamily C Member 19 (CYP2C19) small molecule antagonists: luciferase reporter qHTS assay (AID 1671197). Also: nearly all actives have a fitted effect of over 65% in size. Also: potency is read from the fitted curve at half-maximal effect. In short, it runs like this: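 Relative luminescence units recorded 20 min after the detection reagent stopped a 1 h, 37C CYP2C19 reaction on proluciferin substrate, which was started by NADPH regeneration following 10 min room-temperature compound preincubation; ketoconazole positive control.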
(In a reporter assay the amount or activity of a reporter protein is the signal.)

For assay [2], the target named is Cytochrome P450 2C9 (Homo sapiens) (UniProt P11712). Put plainly: Cytochrome P450 Family 2 Subfamily C Member 9 (CYP2C9) small molecule antagonists: luciferase reporter qHTS assay (AID 1671198). Also: nearly all actives have a fitted effect of over 50% in size. Also: potency is read from the fitted curve at half-maximal effect. An outline of the steps:
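P450-Glo proluciferin substrate with CYP2C9 enzyme; 10 min RT preincubation, then NADPH regeneration 1 h at 37C; luciferin detection reagent 20 min RT, luminescence in relative luminescence units.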

Assay [3] deals with Cytochrome P450 1A2 (Homo sapiens) (UniProt P05177). Put plainly: Cytochrome P450 Family 1 Subfamily A Member 2 (CYP1A2) small molecule antagonists: luciferase reporter qHTS assay (AID 1671199). Also: nearly all actives have a fitted effect of over 50% in size. Also: potency is read from the fitted curve at half-maximal effect. An outline of the steps:
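Inhibition of CYP1A2 conversion of proluciferin to luciferin, detected by luminescence. Reaction run 1 h at room temperature with NADPH regeneration after brief compound preincubation.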

For assay [4], the target named is Voltage-gated inwardly rectifying potassium channel KCNH2 (Homo sapiens) (UniProt Q12809). In words: Human Ether-a-go-go-Related Gene (hERG) channel small molecule antagonists: fluorescence cell-based qHTS assay (AID 1671200). Also: series mostly up to about 77 µM; nearly all actives have a fitted effect of over 50% in size. An outline of the steps:
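Thallium flux as potassium surrogate: FluxOR II dye loaded 1 h at room temperature into hERG-expressing U2OS cells, then stimulus buffer added after 10 min. Kinetic 480 nm excitation/540 nm emission read, 2 min.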

The target in assay [5] is Cytochrome P450 3A4 (Homo sapiens) (UniProt P08684). In words: Cytochrome P450 Family 3 Subfamily A Member 4 (CYP3A4) small molecule antagonists: luciferase reporter qHTS assay (AID 1671201). Also: nearly all actives have a fitted effect of over 50% in size. Also: potency is read from the fitted curve at half-maximal effect. In short, it runs like this:
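Recombinant human CYP3A4 converts a proluciferin substrate to luciferin over 1 h at room temperature after NADPH regeneration solution is added (compound preincubated 10 min); detection reagent stops reaction, luminescence read 20 min later as relative units.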

Sequence of Cytochrome P450 1A2 (Homo sapiens) (P05177 whole entry, looked up): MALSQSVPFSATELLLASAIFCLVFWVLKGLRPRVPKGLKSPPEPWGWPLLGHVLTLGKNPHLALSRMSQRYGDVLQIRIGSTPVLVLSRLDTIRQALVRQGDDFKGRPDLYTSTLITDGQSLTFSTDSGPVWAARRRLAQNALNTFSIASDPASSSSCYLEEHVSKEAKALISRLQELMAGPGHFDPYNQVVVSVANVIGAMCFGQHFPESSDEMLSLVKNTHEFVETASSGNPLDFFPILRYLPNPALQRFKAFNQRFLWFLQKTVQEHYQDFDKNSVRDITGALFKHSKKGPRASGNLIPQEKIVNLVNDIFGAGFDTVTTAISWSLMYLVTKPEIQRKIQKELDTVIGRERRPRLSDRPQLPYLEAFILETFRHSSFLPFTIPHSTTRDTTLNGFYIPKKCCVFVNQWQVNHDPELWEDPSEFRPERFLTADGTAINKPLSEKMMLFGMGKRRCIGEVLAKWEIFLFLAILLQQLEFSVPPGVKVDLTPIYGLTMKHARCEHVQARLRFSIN
Sequence of Voltage-gated inwardly rectifying potassium channel KCNH2 (Homo sapiens) (Q12809 whole entry, looked up): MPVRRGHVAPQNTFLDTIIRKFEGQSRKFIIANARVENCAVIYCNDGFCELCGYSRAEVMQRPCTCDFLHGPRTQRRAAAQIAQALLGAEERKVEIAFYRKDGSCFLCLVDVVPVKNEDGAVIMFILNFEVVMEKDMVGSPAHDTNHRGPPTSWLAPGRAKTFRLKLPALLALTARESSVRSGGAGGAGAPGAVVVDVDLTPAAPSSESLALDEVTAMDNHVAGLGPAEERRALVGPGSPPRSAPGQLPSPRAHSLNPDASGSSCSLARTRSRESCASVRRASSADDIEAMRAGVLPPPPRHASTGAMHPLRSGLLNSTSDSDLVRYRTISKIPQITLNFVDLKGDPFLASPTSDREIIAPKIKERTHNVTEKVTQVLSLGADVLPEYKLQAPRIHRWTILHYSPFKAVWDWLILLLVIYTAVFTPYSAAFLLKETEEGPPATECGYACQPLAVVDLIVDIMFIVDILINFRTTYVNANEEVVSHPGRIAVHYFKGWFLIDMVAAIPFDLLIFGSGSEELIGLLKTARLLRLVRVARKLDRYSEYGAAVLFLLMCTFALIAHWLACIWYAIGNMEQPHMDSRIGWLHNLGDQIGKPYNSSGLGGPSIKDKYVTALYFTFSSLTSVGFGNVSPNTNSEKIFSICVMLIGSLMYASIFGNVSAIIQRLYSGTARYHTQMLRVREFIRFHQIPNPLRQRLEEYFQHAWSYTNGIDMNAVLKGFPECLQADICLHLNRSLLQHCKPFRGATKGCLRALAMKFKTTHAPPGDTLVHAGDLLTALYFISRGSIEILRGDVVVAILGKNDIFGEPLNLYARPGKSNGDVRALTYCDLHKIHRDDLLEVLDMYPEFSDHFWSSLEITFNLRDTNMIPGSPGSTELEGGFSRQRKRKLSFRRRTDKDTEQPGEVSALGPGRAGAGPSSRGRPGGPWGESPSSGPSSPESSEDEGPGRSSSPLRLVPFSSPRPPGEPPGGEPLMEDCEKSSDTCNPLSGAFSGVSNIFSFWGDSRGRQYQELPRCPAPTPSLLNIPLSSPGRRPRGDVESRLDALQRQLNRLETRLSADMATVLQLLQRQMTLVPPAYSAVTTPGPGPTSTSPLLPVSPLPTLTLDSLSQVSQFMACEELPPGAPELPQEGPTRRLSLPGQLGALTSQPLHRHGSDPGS
Sequence of Cytochrome P450 3A4 (Homo sapiens) (P08684 whole entry, looked up): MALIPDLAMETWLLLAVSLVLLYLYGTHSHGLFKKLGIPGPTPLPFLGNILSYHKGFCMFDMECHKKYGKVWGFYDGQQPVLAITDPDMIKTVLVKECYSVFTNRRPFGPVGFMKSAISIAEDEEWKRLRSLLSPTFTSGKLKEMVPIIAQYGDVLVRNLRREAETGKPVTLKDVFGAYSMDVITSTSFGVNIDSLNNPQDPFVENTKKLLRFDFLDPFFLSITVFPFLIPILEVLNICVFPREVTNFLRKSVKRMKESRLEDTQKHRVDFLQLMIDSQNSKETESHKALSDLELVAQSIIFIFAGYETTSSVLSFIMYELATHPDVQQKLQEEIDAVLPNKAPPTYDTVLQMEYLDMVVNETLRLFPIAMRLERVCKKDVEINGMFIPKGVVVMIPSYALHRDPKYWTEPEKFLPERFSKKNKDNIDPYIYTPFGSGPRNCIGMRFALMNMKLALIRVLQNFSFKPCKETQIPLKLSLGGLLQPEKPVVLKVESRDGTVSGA
Sequence of Cytochrome P450 2C19 (Homo sapiens) (P33261 whole entry, looked up): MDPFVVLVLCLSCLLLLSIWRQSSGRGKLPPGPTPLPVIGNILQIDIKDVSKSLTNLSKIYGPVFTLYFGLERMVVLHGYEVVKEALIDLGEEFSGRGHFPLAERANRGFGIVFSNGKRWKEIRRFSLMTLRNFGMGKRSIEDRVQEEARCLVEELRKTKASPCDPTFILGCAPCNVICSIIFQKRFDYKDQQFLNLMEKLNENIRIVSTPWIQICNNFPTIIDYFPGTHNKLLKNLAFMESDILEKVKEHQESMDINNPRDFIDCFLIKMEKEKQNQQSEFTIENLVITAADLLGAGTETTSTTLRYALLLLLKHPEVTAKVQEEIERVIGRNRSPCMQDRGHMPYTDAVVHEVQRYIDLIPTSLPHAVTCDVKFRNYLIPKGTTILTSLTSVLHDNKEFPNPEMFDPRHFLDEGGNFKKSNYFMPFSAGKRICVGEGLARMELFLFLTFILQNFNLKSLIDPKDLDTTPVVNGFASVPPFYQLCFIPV
Sequence of Cytochrome P450 2C9 (Homo sapiens) (P11712 whole entry, looked up): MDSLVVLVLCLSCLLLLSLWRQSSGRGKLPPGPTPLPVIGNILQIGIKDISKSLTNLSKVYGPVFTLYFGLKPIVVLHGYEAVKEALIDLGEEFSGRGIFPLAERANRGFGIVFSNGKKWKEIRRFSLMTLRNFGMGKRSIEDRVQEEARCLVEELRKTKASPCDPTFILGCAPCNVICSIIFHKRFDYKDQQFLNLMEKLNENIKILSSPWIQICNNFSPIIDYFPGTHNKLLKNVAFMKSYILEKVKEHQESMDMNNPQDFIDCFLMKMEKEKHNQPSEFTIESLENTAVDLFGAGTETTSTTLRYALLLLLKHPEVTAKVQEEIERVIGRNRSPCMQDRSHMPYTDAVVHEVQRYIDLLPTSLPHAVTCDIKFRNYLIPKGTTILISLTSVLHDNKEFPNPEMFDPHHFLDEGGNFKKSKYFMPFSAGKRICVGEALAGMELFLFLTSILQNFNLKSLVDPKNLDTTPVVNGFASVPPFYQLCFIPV

Turning to `Nc1ccc(C(=O)Nc2ccccc2N)cc1`, the Potency result in assay [1], in assay [2], in assay [3], in assay [4] and in assay [5] was “inactive” throughout.
In the case of `Nc1cnn([C@@H]2O[C@H](CO)[C@@H](O)[C@H]2O)c(=O)n1`, the Potency result in assay [1], in assay [2], in assay [3], in assay [4] and in assay [5] was “inactive” in each case.
On to `C=Cc1c(C)c2cc3[nH]c(cc4nc(cc5nc(cc1[nH]2)C(C)=C5CCC(=O)O)C(CCC(=O)O)=C4C)c(C)c3C=C`, for which the Potency result in assay [1], in assay [2], in assay [3], in assay [4] and in assay [5] was “inactive” throughout.
For `CCCCCc1ccc(N)cc1`, the Potency in assay [1] was 6.33 µM (active); in assay [2], 28.3 µM (active); in assay [3], 28.3 µM (active); in assay [5] it was 31.7 µM (active). Besides, the Potency result in assay [4] is “inactive”.
As for `COc1ccccc1OC(=O)Oc1ccccc1OC`, the Potency in assay [1] was 9.77 µM (active); in assay [3], 4.56 µM (active). Also, the Potency result in assay [2], in assay [4] and in assay [5] was “inactive” throughout.
Regarding `COCCO`, the Potency entry in assay [1], in assay [2], in assay [3], in assay [4] and in assay [5] was “inactive” each time.
Consider `CC(C)(C)c1cc(CO)cc(C(C)(C)C)c1O`, for which the Potency is 25.7 µM (active) in assay [1], 32.3 µM (active) in assay [2] and 36.3 µM (active) in assay [5]. In addition, the Potency entry in assay [3] and in assay [4] was “inactive” in each case.
In the case of `Cl/C(=C\n1cncn1)c1ccc(Cl)cc1Cl`, the Potency in assay [1] is 1.38 µM (active); in assay [2], 15.5 µM (active); in assay [3], 1.55 µM (active). The Potency result in assay [4] and in assay [5] was “inactive” in each case.
Turning to `CC(=O)N(O)CCCCCNC(=O)CCC(=O)N(O)CCCCCNC(=O)CCC(=O)N(O)CCCCCN`, the Potency entry in assay [1], in assay [2], in assay [4] and in assay [5] was “inactive” throughout. Moreover, the Potency in assay [3] is 24.5 µM (active).
As for `C=CC(=O)OCC(C)OCC(C)OCC(C)OC(=O)C=C` (stereo not given), the Potency in assay [1] is 3.56 µM (active); in assay [2] it was 35.6 µM (active); in assay [3], 6.33 µM (active); in assay [5], 5.03 µM (active). Further, in assay [4], the Potency result is “inactive”.
For `Cc1ccc(C(N)=O)cc1N`, in that order: 44.8 µM (active), “inactive”, 35.6 µM (active), “inactive” and “inactive”.
